# According to PubChem BioAssay (NCATS):
# Several values for one entry are separate records, joined by “and”; a condition that tells them apart may be missing. Equal entries are not always repeated. Inconclusive results are not listed. Where a call stands in place of a potency, no number is given. Unmarked numbers belong to inactive results. Activity calls are given as the source filed them. Unless noted, calls follow the shape of the dose curve; as a rule, active = well fitted curve in the direction sought with a large enough effect; inconclusive = small, poorly fitted or top-dose-only effect, or another doubt; inactive = no such curve, though single readings can be large; an effect the other way counts as inactive or inconclusive.
# Columns and labels:
# [1] = molecular target: Cellular tumor antigen p53 (Homo sapiens) (UniProt P04637); assay: Primary qHTS for small molecule compounds that upregulate eGFP-tagged delta133p53alpha (in N-terminal) cells. (AID 2060322); settings: NCI-H358 eGFP-delta133p53alpha fluorescence, 24 h; activation: stronger effect = higher value; also: nearly all actives have a fitted effect of over 75% in size
# Outline: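 NCI-H358 cells pre-induced 24 h with 10 ng/ml doxycycline to express N-terminal eGFP-delta133p53alpha, then dosed 24 h at 37C without doxycycline; fixed, Hoechst-stained, GFP intensity by laser scanning cytometry, normalized to DMSO (0%) and 57.5 uM 5-azacytidine (100%).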
# [2] = molecular target: Cellular tumor antigen p53 (Homo sapiens) (UniProt P04637); assay: Primary qHTS for small molecule compounds that upregulate eGFP-tagged delta133p53alpha (in C-terminal) cells. (AID 2060324); settings: NCI-H358 delta133p53alpha-eGFP (C-terminal tag), GFP fluorescence imaging, 24 h; series mostly up to 57.5 µM; also: potency is read from the fitted curve at half-maximal effect
# Outline: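 NCI-H358 cells pre-induced 24 h with 100 ng/ml doxycycline to express delta133p53alpha-eGFP, then dosed in doxycycline-free medium for 24 h at 37C. Fixed, Hoechst-stained; GFP intensity by laser scanning cytometry, normalized to DMSO wells.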
# [3] = molecular target: Aldehyde dehydrogenase, mitochondrial (Homo sapiens) (UniProt P05091); assay: qHTS for Inhibitors of the Aldehyde Dehydrogenase Family (ALDH2) Validation screens (AID 2061302; active = well fitted inhibition curve with a large enough effect; title and protocol of this record describe different tests); settings: ALDH inhibition qHTS; series mostly up to 42.6 µM
# [4] = molecular target: Retinaldehyde dehydrogenase 3 (Homo sapiens) (UniProt P47895); assay: qHTS for Inhibitors of the Aldehyde Dehydrogenase Family (ALDH1A3) Validation screen (AID 2061312); settings: ALDH1A3 enzyme inhibition qHTS validation, fluorescence; series mostly up to 84.7 µM; also: nearly all actives have a fitted effect of over 45% in size
# [5] = BET inhibitor-based combinations targeting novel dependencies in MECOM-rearranged (r) AML: OCI-AML3 cell line (AID 2202232); settings: CellTiter-Glo luminescence, 48 h; Potency: OCI-AML3 viability; series mostly up to 46 µM; also: nearly all actives have a fitted effect of over 35% in size
# Outline: (§1)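 AML cell lines seeded at 500 cells/well, treated with 11-point dose curves for 48 h. Viability by CellTiter-Glo luminescence, normalised to DMSO and empty wells; activity expressed as AUC and per-cell-line Z-transformed AUC.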
# [6] = BET inhibitor-based combinations targeting novel dependencies in MECOM-rearranged (r) AML: MV-4-11 cell line (AID 2202233); settings: MV-4-11 AML viability, CellTiter-Glo luminescence, 48 h; series mostly up to 46 µM; also: nearly all actives have a fitted effect of over 45% in size; also: potency is read from the fitted curve at half-maximal effect
# Outline: (§2)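 Cells at 500/well were exposed for 48 hr to MIPE v5.0 drugs as 11-point dose curves. Viability was read by CellTiter-Glo luminescence and normalized to DMSO and empty-well controls. Activity was expressed as AUC and per-cell-line Z-AUC.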
# [7] = BET inhibitor-based combinations targeting novel dependencies in MECOM-rearranged (r) AML: HNT-34 cell line (AID 2202234); settings: HNT-34 AML viability, CellTiter-Glo luminescence, 48 h; series mostly up to 46 µM; also: nearly all actives have a fitted effect of over 35% in size
# Outline: as §2
# [8] = BET inhibitor-based combinations targeting novel dependencies in MECOM-rearranged (r) AML: UCSD-AML1 cell line (AID 2202235); settings: UCSD-AML1 AML cells viability, CellTiter-Glo, 48 h; series mostly up to 46 µM; also: nearly all actives have a fitted effect of over 40% in size
# Outline: as §2
# [9] = BET inhibitor-based combinations targeting novel dependencies in MECOM-rearranged (r) AML: AML-191 cell line (AID 2202236; also: nearly all actives have a fitted effect of over 35% in size; also: potency is read from the fitted curve at half-maximal effect); settings: AML-191 viability, CellTiter-Glo luminescence, 48 h; series mostly up to 46 µM
# Outline: as §1
# [10] = BET inhibitor-based combinations targeting novel dependencies in MECOM-rearranged (r) AML: AML-194 cell line (AID 2202237; also: nearly all actives have a fitted effect of over 40% in size); settings: AML-194 (MECOM-r AML) viability, CellTiter-Glo, 48 h; series mostly up to 46 µM
# Outline: as §1
# [11] = BET inhibitor-based combinations targeting novel dependencies in MECOM-rearranged (r) AML: SET-2 cell line (AID 2202231); settings: SET-2 AML cells viability, CellTiter-Glo luminescence, 48 h; viability: stronger effect = lower value, concentration not given here; also: nearly all actives have a fitted effect of over 35% in size; also: potency is read from the fitted curve at half-maximal effect
# Outline: as §1
# [12] = qHTS for Inhibitors of the Aldehyde Dehydrogenase Family (ALDH1A2, ALDH1A3, ALDH2, ALDH3A1) (AID 2061307); settings: ALDH inhibition qHTS; series mostly up to 50.3 µM; also: nearly all actives have a fitted effect of over 50% in size; as to potency: test system not described further here; potency is read from the fitted curve at half-maximal effect
# [13] = molecular target: Retinaldehyde dehydrogenase 3 (Homo sapiens) (UniProt P47895); assay: qHTS for Inhibitors of the Aldehyde Dehydrogenase Family (ALDH1A3) Confirmatory screens (AID 2061311); settings: ALDH inhibition qHTS; series mostly up to 46 µM; also: nearly all actives have a fitted effect of over 60% in size; also: potency is read from the fitted curve at half-maximal effect
# [14] = molecular target: Retinal dehydrogenase 2 (Homo sapiens) (UniProt O94788); assay: qHTS for Inhibitors of the Aldehyde Dehydrogenase Family (ALDH1A2) Confirmation screens (AID 2061314); settings: ALDH1A2 enzyme inhibition qHTS confirmation; series mostly up to 45.9 µM; also: nearly all actives have a fitted effect of over 65% in size; also: potency is read from the fitted curve at half-maximal effect
# [15] = molecular target: Aldehyde dehydrogenase 1A1 (Homo sapiens) (UniProt P00352); assay: qHTS for Inhibitors of the Aldehyde Dehydrogenase Family (ALDH1A1) Confirmatory screens (AID 2061316); settings: ALDH inhibition qHTS; series mostly up to 47.3 µM; also: nearly all actives have a fitted effect of over 65% in size; also: potency is read from the fitted curve at half-maximal effect
# [16] = molecular target: Aldehyde dehydrogenase, mitochondrial (Homo sapiens) (UniProt P05091); assay: qHTS for Inhibitors of the Aldehyde Dehydrogenase Family (ALDH2) Confirmatory screens (AID 2061303; active = well fitted inhibition curve with a large enough effect; title and protocol of this record describe different tests; also: nearly all actives have a fitted effect of over 45% in size); settings: ALDH inhibition qHTS; series mostly up to 45.4 µM
# Sequence of Cellular tumor antigen p53 (Homo sapiens) (P04637 whole entry, looked up): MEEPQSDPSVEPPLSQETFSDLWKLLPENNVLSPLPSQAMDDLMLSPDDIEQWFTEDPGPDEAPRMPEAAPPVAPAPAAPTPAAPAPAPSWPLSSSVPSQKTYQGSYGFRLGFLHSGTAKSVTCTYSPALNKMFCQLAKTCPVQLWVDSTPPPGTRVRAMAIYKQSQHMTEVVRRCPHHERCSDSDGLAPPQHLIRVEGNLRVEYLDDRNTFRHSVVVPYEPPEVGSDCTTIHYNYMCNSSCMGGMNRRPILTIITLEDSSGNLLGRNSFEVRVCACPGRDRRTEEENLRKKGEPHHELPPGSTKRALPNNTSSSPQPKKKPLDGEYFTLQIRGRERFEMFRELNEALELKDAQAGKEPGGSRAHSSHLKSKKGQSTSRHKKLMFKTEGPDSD
structure (smiles),measurement,setting,value
C1COC(NC(C2CC2)C2CC2)=N1,activation,[1],11% and 4.18%
same,Potency,[2],inactive
same,Potency,[3],inactive
same,Potency,[4],inactive
same,Potency,[5],inactive
same,Potency,[6],inactive
same,Potency,[7],inactive
same,Potency,[8],inactive
same,Potency,[9],inactive
same,Potency,[10],inactive
CS(=O)(=O)Nc1ccc([N+](=O)[O-])cc1Oc1ccccc1,activation,[1],-3.95% and 5.46% and -33.6%
same,Potency,[2],inactive
same,Potency,[3],inactive
same,Potency,[4],inactive
same,viability,[11],107%
same,Potency,[6],inactive
same,Potency,[8],inactive
same,Potency,[9],inactive
same,Potency,[10],inactive
Brc1c(NC2=NCCN2)ccc2nccnc12,activation,[1],-0.565% and -20%
same,Potency,[2],inactive
same,Potency,[12],11.3 µM (active)
same,Potency,[13],5.65 µM (active)
same,Potency,[14],8.96 µM (active)
same,Potency,[15],11.3 µM (active)
CN(C)C/C=C(/c1ccc(Br)cc1)c1cccnc1,activation,[1],-2.82% and -52.8%
same,Potency,[2],inactive
same,Potency,[16],inactive
same,Potency,[13],inactive
same,Potency,[15],inactive
NC(=O)OCC(COC(N)=O)c1ccccc1,activation,[1],-10.4% and 18.4% and 1.5%
same,Potency,[2],inactive
same,Potency,[3],inactive
same,viability,[11],119%
same,Potency,[5],inactive
same,Potency,[6],inactive
same,Potency,[7],inactive
same,Potency,[8],inactive
same,Potency,[9],inactive
same,Potency,[10],inactive
COc1cc(/C=C(\C#N)C(=O)c2ccc(O)c(O)c2)cc(I)c1O,activation,[1],0.259%
same,Potency,[2],16.9 µM (active)
same,Potency,[12],4 µM (active)
same,Potency,[13],8.96 µM (active)
same,Potency,[14],12.7 µM (active)
O=C(Nc1cccc(C(=O)Nc2ccc(S(=O)(=O)O)c3cc(S(=O)(=O)O)cc(S(=O)(=O)O)c23)c1)Nc1cccc(C(=O)Nc2ccc(S(=O)(=O)O)c3cc(S(=O)(=O)O)cc(S(=O)(=O)O)c23)c1,activation,[1],-8.79%
same,Potency,[2],inactive
same,Potency,[4],inactive
C[C@@H](N)C1CCC(C(=O)Nc2ccncc2)CC1 (some centres not stated),activation,[1],-43.5% and -9.78%
same,Potency,[2],inactive
same,Potency,[3],inactive
same,viability,[11],110%
same,Potency,[5],inactive
same,Potency,[7],inactive
same,Potency,[8],inactive
same,Potency,[9],inactive
same,Potency,[10],inactive
CCCCS(=N)(=O)CC[C@H](N)C(=O)O (some centres not stated),activation,[1],-3.27%
same,Potency,[2],inactive
same,Potency,[4],inactive
COc1ccccc1OCC(O)CN1CCN(CC(=O)Nc2c(C)cccc2C)CC1 (configuration not stated),activation,[1],-19.2% and 6.83% and -14.1%
same,Potency,[2],inactive
same,Potency,[3],inactive
same,viability,[11],110%
same,Potency,[6],inactive
same,Potency,[7],inactive
same,Potency,[9],inactive
same,Potency,[10],inactive
O=C1Nc2ccc(I)cc2/C1=C/c1cc(Br)c(O)c(Br)c1,activation,[1],-56.5%
same,Potency,[2],19 µM (active)
same,Potency,[3],inactive
same,viability,[11],96.6%
same,Potency,[5],inactive
same,Potency,[6],inactive
same,Potency,[8],inactive
same,Potency,[10],inactive
CCCCCCCC/C=C\CCCCCCCC(=O)NCc1ccc(O)c(OC)c1,activation,[1],-13% and -42.7%
same,Potency,[2],inactive
same,Potency,[4],inactive
O=C(c1ccccc1)c1ccc2n1CCC2C(=O)O (configuration not stated),activation,[1],-6.21% and -3.1%
same,Potency,[2],inactive
same,Potency,[3],inactive
same,viability,[11],104%
same,Potency,[5],inactive
same,Potency,[6],inactive
same,Potency,[7],inactive
same,Potency,[8],inactive
same,Potency,[9],inactive
same,Potency,[10],inactive
COc1ccccc1N1CCN(CC(O)COc2cccc3ccccc23)CC1 (configuration not stated),activation,[1],17.1% and 24.3% and -36.9%
same,Potency,[2],inactive
same,Potency,[3],inactive
same,Potency,[11],13.2 µM (active)
same,Potency,[6],14.8 µM (active)
same,Potency,[9],9.34 µM (active)
same,Potency,[10],inactive
COc1cc(/C=C(\C#N)C(=O)Nc2nnc(C(F)(F)F)s2)ccc1OCc1ccc(C(F)(F)F)cc1C(F)(F)F,activation,[1],-42%
same,Potency,[2],inactive
same,Potency,[16],inactive
same,Potency,[12],inactive
same,Potency,[14],inactive
same,Potency,[15],inactive
same,viability,[11],111%
same,Potency,[7],inactive
same,Potency,[8],inactive
same,Potency,[9],inactive
same,Potency,[10],inactive
Cc1nc(N=Nc2cc(S(=O)(=O)O)c3cc([N+](=O)[O-])cc(S(=O)(=O)O)c3c2)c(COP(=O)(O)O)c(C=O)c1O,activation,[1],-72.9%
same,Potency,[2],inactive
same,Potency,[16],inactive
same,Potency,[12],inactive
same,Potency,[13],22.5 µM (active)
same,Potency,[4],inactive
same,Potency,[14],inactive
same,Potency,[15],inactive
CN1CCN(C2=Nc3ccccc3Oc3ccc(Cl)cc32)CC1,activation,[1],-10% and -16.8%
same,Potency,[2],inactive
same,Potency,[4],inactive
O=C(O)C1=CCCN(CCON=C(c2ccccc2)c2ccccc2)C1,activation,[1],20.9%
same,Potency,[2],inactive
same,Potency,[4],inactive
CCCCC#Cc1nc(NC)c2ncn([C@@H]3O[C@H](CO)[C@@H](O)[C@H]3O)c2n1,activation,[1],-3.87%
same,Potency,[2],inactive
same,Potency,[16],inactive
same,Potency,[12],inactive
same,Potency,[14],inactive
same,Potency,[15],inactive
